{"source": "PubChem BioAssay (NCATS)", "key": {"[1]": {"experiment": "qHTS profiling for inhibitors of Plasmodium falciparum (HB3) proliferation (AID 743324);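 also: 100% = DMSO vehicle wells and 0% = artemisinin-treated control wells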", "conditions": "Plasmodium falciparum HB3 blood-stage proliferation; at 28.7 µM (top of the series)", "summary_of_the_method": "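SYBR Green fluorescence (485 ex/535 em) of lysed cultures, incubated overnight at room temperature in the dark, quantifies parasite DNA. Infected erythrocytes at 0.3% parasitemia and 2.5% hematocrit were exposed 72 h; values normalized to DMSO and 0.29 uM artemisinin controls.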"}, "[2]": {"experiment": "qHTS profiling of the MIPE4 collection as inhibitors of Plasmodium falciparum (3D7) proliferation (AID 743344; call rule not given here)", "conditions": "P. falciparum 3D7 in erythrocytes, SYBR Green DNA fluorescence, 72 h; at 28.5 µM (top of the series)", "summary_of_the_method": "(§1)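 Parasite DNA was quantified by SYBR Green I fluorescence (ex 485, em 535 nm) after overnight lysis in saponin/Triton buffer at room temperature. Cultures at 0.3% parasitemia and 2.5% hematocrit were first exposed to compound for 72 h at 37 C; signals were normalised to artemisinin (0.29 uM) and vehicle wells.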"}, "[3]": {"experiment": "qHTS profiling of the MIPE4 collection as inhibitors of Plasmodium falciparum (DD2) proliferation (AID 743345; call rule not given here)", "conditions": "P. falciparum Dd2 in erythrocytes, SYBR Green DNA, 72 h; at 28.5 µM (top of the series)", "summary_of_the_method": "as §1"}, "[4]": {"experiment": "qHTS profiling of the MIPE4 collection as inhibitors of Plasmodium falciparum (DD2) proliferation (Rep 2) (AID 743346; call rule not given here)", "conditions": "P. falciparum Dd2 in erythrocytes, SYBR Green DNA, 72 h; at 28.5 µM (top of the series)", "summary_of_the_method": "as §1"}, "[5]": {"experiment": "qHTS profiling of the MIPE4 collection as inhibitors of Plasmodium falciparum (HB3) proliferation (AID 743347; call rule not given here)", "conditions": "P. falciparum HB3 in erythrocytes, SYBR Green DNA, 72 h; at 28.5 µM (top of the series)", "summary_of_the_method": "as §1"}, "[6]": {"biological_target": "Cytochrome P450 2C19 (Homo sapiens) (UniProt P33261)", "sequence (P33261 whole entry, looked up)": "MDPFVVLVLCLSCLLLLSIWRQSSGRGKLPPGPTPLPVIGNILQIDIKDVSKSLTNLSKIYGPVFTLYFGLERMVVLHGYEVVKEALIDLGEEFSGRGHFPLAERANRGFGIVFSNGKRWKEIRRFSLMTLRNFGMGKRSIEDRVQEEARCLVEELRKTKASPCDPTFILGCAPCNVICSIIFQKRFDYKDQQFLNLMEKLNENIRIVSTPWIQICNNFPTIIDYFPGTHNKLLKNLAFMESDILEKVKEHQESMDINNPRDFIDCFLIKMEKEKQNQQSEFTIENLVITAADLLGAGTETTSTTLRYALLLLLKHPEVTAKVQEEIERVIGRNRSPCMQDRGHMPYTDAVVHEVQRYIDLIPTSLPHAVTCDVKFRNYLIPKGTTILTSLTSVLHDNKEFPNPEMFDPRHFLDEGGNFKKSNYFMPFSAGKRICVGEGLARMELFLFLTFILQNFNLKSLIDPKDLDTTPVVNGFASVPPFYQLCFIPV", "experiment": "qHTS Assay for Inhibitors and Substrates of Cytochrome P450 2C19 (AID 899)", "conditions": "recombinant CYP2C19, luciferin-H EGE luminescence; series mostly up to 57.1 µM", "summary_of_the_method": "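5nM enzyme + 10uM Luciferin-H EGE (=KM), 50mM KPO4; cpd pin-transferred, 10 min 37C; NADPH regen, 60 min 37C; stopped w/ luciferin detection reagent, 20 min; luminescence. Normalized to 57uM ketoconazole (AC100).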"}, "[7]": {"biological_target": "Cytochrome P450 2D6 (Homo sapiens) (UniProt P10635)", "sequence (P10635 whole entry, looked up)": "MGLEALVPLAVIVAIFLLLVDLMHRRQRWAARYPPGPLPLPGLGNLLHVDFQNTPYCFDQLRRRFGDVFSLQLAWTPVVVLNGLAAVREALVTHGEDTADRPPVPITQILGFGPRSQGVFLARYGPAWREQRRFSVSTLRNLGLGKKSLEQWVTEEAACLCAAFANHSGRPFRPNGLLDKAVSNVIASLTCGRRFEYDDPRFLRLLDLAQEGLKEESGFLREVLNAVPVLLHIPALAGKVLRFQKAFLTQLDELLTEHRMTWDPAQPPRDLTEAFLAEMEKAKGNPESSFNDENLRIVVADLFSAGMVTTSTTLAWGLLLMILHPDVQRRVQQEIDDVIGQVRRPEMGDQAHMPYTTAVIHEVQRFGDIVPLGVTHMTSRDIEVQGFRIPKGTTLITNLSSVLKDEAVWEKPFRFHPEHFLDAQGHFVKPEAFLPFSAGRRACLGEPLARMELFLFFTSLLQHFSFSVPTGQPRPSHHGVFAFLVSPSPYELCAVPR", "experiment": "qHTS Assay for Inhibitors and Substrates of Cytochrome P450 2D6 (AID 891)", "conditions": "recombinant CYP2D6, luciferin-ME EGE luminescence; series mostly up to 57.1 µM", "summary_of_the_method": "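Luminescent read-out of luciferin formed by 5 nM human CYP2D6 demethylating 30 uM Luciferin-ME EGE (Km level) over 60 min at room temperature after NADPH regeneration addition. Data normalized to full inhibition by 1.43 uM quinidine.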"}, "[8]": {"biological_target": "Rap guanine nucleotide exchange factor 3 (Homo sapiens) (UniProt O95398)", "sequence (O95398 whole entry, looked up)": "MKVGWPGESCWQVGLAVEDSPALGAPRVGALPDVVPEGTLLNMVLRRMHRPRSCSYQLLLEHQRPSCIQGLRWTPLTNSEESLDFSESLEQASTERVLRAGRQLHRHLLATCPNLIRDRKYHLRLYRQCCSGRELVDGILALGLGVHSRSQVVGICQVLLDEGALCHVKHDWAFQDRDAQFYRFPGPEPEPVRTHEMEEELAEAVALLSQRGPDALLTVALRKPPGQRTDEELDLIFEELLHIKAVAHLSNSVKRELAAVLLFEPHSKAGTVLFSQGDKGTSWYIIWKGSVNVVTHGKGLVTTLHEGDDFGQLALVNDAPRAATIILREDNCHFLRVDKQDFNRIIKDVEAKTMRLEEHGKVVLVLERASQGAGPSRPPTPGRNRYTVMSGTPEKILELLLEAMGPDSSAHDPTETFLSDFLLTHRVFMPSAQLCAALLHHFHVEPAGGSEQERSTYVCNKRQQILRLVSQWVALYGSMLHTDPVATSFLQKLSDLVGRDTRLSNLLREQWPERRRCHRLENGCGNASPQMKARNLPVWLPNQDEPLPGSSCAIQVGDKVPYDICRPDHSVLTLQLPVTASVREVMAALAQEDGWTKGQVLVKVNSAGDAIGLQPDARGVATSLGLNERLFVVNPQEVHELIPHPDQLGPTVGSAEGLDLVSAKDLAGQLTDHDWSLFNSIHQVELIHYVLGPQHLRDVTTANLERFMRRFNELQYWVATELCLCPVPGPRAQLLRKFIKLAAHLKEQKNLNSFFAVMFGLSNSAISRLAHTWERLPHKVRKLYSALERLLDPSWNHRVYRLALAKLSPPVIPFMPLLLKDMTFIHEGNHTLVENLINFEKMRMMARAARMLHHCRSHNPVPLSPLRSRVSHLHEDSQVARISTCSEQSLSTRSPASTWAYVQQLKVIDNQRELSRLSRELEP", "experiment": "Confirmatory qHTS for agonist of cAMP-regulated guanine nucleotide exchange factor 3 (EPAC1) (AID 1645881)", "conditions": "EPAC1 Rap1B BODIPY-GDP exchange fluorescence, 100% = cAMP control response; series mostly up to 154 µM"}, "[9]": {"biological_target": "Rap guanine nucleotide exchange factor 3 (Homo sapiens) (UniProt O95398)", "experiment": "Counterscreen qHTS for agonist of cAMP-regulated guanine nucleotide exchange factor 3 (EPAC1) (AID 1645889)", "conditions": "EPAC1 Rap1B-BODIPY-GDP exchange, fluorescence; series mostly up to 154 µM", "summary_of_the_method": "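Rap1B-BODIPY-GDP 250 nM + GDP 50 uM; cpds 7-pt, final 9.74 nM–152 uM (activator mode) or from 7.32 nM upwards (inhibitor mode); RT; FI 480/540 nm at 5 and 30 min, then ± cAMP, reread.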"}, "[10]": {"biological_target": "Lysosomal acid glucosylceramidase (Homo sapiens) (UniProt P04062)", "sequence (P04062 whole entry, looked up)": "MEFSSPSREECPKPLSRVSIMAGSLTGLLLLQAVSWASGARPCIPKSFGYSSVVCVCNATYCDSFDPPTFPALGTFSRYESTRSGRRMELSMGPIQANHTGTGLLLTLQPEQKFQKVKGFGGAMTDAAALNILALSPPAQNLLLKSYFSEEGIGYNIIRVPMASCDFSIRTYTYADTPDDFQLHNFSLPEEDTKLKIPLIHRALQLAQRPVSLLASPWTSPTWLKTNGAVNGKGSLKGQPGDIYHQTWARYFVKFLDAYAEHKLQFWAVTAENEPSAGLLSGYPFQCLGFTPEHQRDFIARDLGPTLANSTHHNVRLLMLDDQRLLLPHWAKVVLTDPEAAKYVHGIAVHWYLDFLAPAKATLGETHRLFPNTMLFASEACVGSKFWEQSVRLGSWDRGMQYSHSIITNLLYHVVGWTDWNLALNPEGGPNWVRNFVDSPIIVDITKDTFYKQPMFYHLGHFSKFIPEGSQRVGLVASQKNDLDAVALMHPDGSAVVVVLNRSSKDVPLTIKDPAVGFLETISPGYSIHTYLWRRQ", "experiment": "Glucocerebrosidase-p2 (AID 348; in the data active = potency below about 10 µM)", "conditions": "purified GBA, blue fluorogenic substrate, 40 min", "summary_of_the_method": "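Normal human glucocerebrosidase (0.2 nM) with blue fluorogenic substrate (80 uM final) in citrate/phosphate pH 5.9 with 10mM sodium taurocholate, 0.01% tween-20; 40 min RT, NaOH/glycine stop; fluorescence Ex 365/Em 440; AC50 from a titration from 0.6 nM upwards.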"}, "[11]": {"experiment": "AP1 Signaling Pathway (AID 357; active = well fitted curve in either direction with a large enough effect, not every such curve was filed as active)", "conditions": "ME-180 AP-1-bla reporter, EGF-induced, beta-lactamase ratio, 5 h; at 7.69 µM (top of the series)", "summary_of_the_method": "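Modulation of EGF-driven AP-1 transcription was assessed with a beta-lactamase reporter in ME-180 cells. Compound and EC50 EGF were co-incubated 5 hours at 37 °C before 2.5-hour CCF4 loading at room temperature and dual-emission reading.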"}, "[12]": {"experiment": "NFAT Signaling Pathway (AID 444; active = well fitted curve in either direction with a large enough effect, not every such curve was filed as active)", "conditions": "Jurkat NFAT-bla M1, carbachol, beta-lactamase ratio, 5 h; at 7.69 µM (top of the series)", "summary_of_the_method": "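Read-out: CCF4 FRET ratio (460 nm/530 nm) after 1 h RT dye loading, used for %activity and AC50 from titration series. Cells: Jurkat NFAT-β-lactamase/M1 line, treated with compound plus 1 uM carbachol for 5 h, 37 °C.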"}, "[13]": {"biological_target": "3',5'-cyclic-AMP phosphodiesterase 4B (Homo sapiens) (UniProt Q07343)", "sequence (Q07343 whole entry, looked up)": "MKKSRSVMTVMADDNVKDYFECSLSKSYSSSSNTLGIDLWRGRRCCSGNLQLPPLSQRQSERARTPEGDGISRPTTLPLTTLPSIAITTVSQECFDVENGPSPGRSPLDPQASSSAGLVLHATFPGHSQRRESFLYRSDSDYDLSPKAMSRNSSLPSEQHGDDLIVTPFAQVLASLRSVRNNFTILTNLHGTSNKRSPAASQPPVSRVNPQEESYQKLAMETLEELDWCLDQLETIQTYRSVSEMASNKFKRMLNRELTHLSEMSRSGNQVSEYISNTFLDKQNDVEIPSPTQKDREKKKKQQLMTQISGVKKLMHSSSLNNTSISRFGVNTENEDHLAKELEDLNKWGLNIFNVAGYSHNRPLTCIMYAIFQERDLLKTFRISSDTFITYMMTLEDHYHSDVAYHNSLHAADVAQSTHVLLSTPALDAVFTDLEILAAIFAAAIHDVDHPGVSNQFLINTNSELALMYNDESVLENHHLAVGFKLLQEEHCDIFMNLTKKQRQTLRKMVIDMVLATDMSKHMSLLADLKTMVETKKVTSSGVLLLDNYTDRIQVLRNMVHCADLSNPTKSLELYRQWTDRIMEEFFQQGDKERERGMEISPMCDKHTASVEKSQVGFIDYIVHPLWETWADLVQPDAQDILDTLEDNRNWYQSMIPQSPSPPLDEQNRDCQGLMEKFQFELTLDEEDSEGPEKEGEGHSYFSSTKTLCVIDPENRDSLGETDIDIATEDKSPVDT", "experiment": "qHTS Assay for Inhibitors of PDE-IV (AID 607; active = well fitted activation curve with a large enough effect in the main read-out, with a control signal flat, not every such curve was filed as active)", "conditions": "HEK293 ACTOne CNG channel cells, membrane potential fluorescence; series mostly up to 22.9 µM", "summary_of_the_method": "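The readout is membrane depolarisation from a cAMP-sensing CNG channel, detected with a potential dye at ex 535/em 590. Cells were HEK293-derived (endogenous PDE-IV) at 1000 cells/well, titrated up to 22.9 uM final.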"}, "[14]": {"experiment": "Primary qHTS for inhibitors of nuclear receptor binding SET domain protein 2 (NSD2) in an isogenic RCH-ACV NSD2 p.E1099K mutant (9B) (AID 1645876)", "conditions": "RCH-ACV NSD2 E1099K (9B) viability, CellTiter-Glo, 72 h; series mostly up to 44.9 µM"}, "[15]": {"test_system": "Nanoluciferase (engineered Oplophorus gracilirostris luciferase)", "experiment": "Primary Nanoluciferase (NLuc) qHTS assay for identification of artifact compounds. (AID 1845222)", "conditions": "NLuc-conditioned medium, Nano-Glo luminescence, 5 min; series mostly up to 54.1 µM", "summary_of_the_method": "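Compounds are pinned into diluted (1:55) conditioned medium of NLuc-expressing S16 cells and held 15 min at room temperature protected from light. Nano-Glo substrate follows, and luminescence is read 5 min later.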"}, "[16]": {"experiment": "Primary redox qHTS assay for identification of artifact compounds. (AID 1845223)", "conditions": "Amplex Red/HRP redox cycling with DTT, fluorescence; series mostly up to 53.8 µM", "summary_of_the_method": "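Redox-cycling detection via DTT (250 uM final) oxidation coupled to Amplex Red (25 uM)/HRP (250 mU/mL) in HBSS. 15 min preincubation plus 30 min after DTT, room temperature. Ex/Em 525/598 nm; 4-parameter Hill fit against DMSO and 10 uM DA3003.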"}}, "note": "Results filed as inconclusive are left out. Active and inactive are the calls of the source. Unless noted, calls follow the shape of the dose curve; as a rule, active = well fitted curve in the direction sought with a large enough effect; inconclusive = small, poorly fitted or top-dose-only effect, or another doubt; inactive = no such curve, though single readings can be large; an effect the other way counts as inactive or inconclusive."}
{"compound": "CC(C)N=C(N)N=C(N)Nc1ccc(Cl)cc1", "values": [{"measurement": "remaining proliferation (% of control), lower = more inhibition", "setting": "[1]", "result": 0.187, "unit": "%"}, {"measurement": "parasite growth, % of DMSO control", "setting": "[2]", "result": 5.61, "unit": "%"}, {"measurement": "parasite growth remaining, % of DMSO control (lower = more inhibition)", "setting": "[3]", "result": 7.67, "unit": "%"}, {"measurement": "parasite growth, % of control (lower = inhibition)", "setting": "[4]", "result": 12.7, "unit": "%"}, {"measurement": "growth, % of control", "setting": "[5]", "result": 3.71, "unit": "%"}]}
{"compound": "Cc1cc(Cn2cnc3c2C[C@@H](C(=O)O)N(C(=O)C(c2ccccc2)c2ccccc2)C3)ccc1N(C)C", "values": [{"measurement": "Potency", "setting": "[6]", "result": "1.58 µM (active)"}]}
{"compound": "O=C(c1ccc(F)cc1)C1CCN(CCCCc2ccccc2)CC1", "values": [{"measurement": "Potency", "setting": "[7]", "result": "0.0126 µM (active)"}]}
{"compound": "O=C(Nc1ccccc1C(=O)OCc1cc(=O)n2c3c(sc2n1)CCCC3)c1ccc(F)cc1", "values": [{"measurement": "outcome", "setting": "[8]", "result": "inactive"}]}
{"compound": "O=C(O)c1ccccc1-c1c2cc(I)c(=O)c(I)c-2oc2c(I)c(O)c(I)cc12", "values": [{"measurement": "Potency", "setting": "[9]", "result": "7.08 µM (active)"}]}
{"compound": "O=C(O)c1c(Br)c(Br)c(Br)c(Br)c1C1c2ccc(O)cc2Oc2cc(O)ccc21", "values": [{"measurement": "Potency", "setting": "[10]", "result": "7.36 µM (active)"}, {"measurement": "activity change, negative = inhibition", "setting": "[11]", "result": "-20.1% (inactive)"}, {"measurement": "activity change, negative = inhibition", "setting": "[12]", "result": "-6.47% (inactive)"}, {"measurement": "Potency", "setting": "[13]", "result": "inactive"}]}
{"compound": "O=C(CCCCCCC(=O)Nc1ccc(C2OC(CSc3nc(-c4ccccc4)c(-c4ccccc4)o3)CC(c3ccc(CO)cc3)O2)cc1)NO", "note": "(stereo unspecified)", "values": [{"measurement": "Potency", "setting": "[14]", "result": "5.15 µM (active)"}, {"measurement": "Potency", "setting": "[15]", "result": "inactive"}, {"measurement": "Potency", "setting": "[16]", "result": "inactive"}]}
